Screening results deposited in PubChem BioAssay by The Scripps Research Institute Molecular Screening Center.
TEAD-YAP inh: TEAD-YAP interaction inhibition. actives 1.4% (n = 640,000). AID 1259422. inhibition, % at 9.12 µM. HEK-TIYL cells, TEAD-Gal4/YAP UAS-luciferase luminescence; in the data active means inhibition above about 32%;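 further: 0% = median of test compound wells and 100% = reference inhibitor wells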
MITF primary: blocks human microphthalmia-associated transcription factor | O75030 | AlphaScreen MITF homodimerization, bead proximity signal | inhibition, % at 2.6 µM | actives 0.91% (n = 650,000) | AID 1259374; in the data active means inhibition above about 50%;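 further: 0% = vehicle wells with protein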
Target sequence (O75030 whole entry, looked up): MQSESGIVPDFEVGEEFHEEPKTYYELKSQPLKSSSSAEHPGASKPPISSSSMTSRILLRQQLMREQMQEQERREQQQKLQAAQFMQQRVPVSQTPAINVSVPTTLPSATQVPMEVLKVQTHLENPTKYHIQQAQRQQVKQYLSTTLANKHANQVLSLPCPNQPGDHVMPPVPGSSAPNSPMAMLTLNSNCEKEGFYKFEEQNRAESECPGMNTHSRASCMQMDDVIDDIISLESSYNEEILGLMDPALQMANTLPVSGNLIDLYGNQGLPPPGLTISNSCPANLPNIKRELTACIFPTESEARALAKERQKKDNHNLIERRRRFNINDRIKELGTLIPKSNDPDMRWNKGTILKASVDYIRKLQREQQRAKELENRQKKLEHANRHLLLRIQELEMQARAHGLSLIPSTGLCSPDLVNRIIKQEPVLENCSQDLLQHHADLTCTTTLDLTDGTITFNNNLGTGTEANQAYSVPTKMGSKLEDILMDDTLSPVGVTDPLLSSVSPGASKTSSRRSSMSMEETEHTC
GPR151 ag: human GPR151 activation; Q8TDV0; PathHunter beta-arrestin GPR151 cells, luminescence; activation, % at 11.2 µM; actives 1% (n = 650,000); in the data active means activation above about 4.9%;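 further: 0% = median of compound wells and 100% = cells with positive control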
FBW7 activator: activators of human E3 ligase FBW7; AlphaScreen FBW7–phospho-cyclin E peptide binding, activator screen; actives 0.13% (n = 650,000); normalized activity (activation), % at 26.1 µM; Q969H0; in the data active means normalized activity above about 1.9%;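 further: purified mutant Fbw7 with reduced substrate affinity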
MITF inh conf: human MITF inhibition, confirmation; AID 1259372; shares compounds with MITF primary; actives 16% (n = 4,700); AlphaScreen MITF homodimerization, biotin/His-MITF beads; inhibition, % at 2.6 µM;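 active means inhibition above a cutoff derived from the DMSO control wells, cut at about 28% in these data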;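 further: 0% = MITF dimer wells with DMSO only; inhibitors lower the bead chemiluminescence by keeping MITF from dimerizing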
AS interf ctr: counter-screen: compounds optically interfering with AlphaScreen; shares compounds with MITF primary; LysRS AlphaScreen counterscreen, signal interference, triplicate; inhibition, % at 2.6 µM; actives 7.6% (n = 4,700);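 active means inhibition above a cutoff derived from the DMSO control wells, cut at about 30% in these data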
Numbers without * were called inactive; . = not tested or not shown. Rows were chosen to be rich in hits. Some 3.4% of all compounds tested hit in one or more screens of this group.

SMILES | TEAD-YAP inh | MITF primary | GPR151 ag | FBW7 activator | MITF inh conf | AS interf ctr
CCOC(=O)c1cnc(-n2[nH]c(C)c(CCO)c2=O)[nH]c1=O | -4 | 86* | -1 | 0 | 13 | 65*
CC(=C\c1ccccc1)/C=C1/SC(=S)N(C(C)C(=O)O)C1=O (configuration not stated) | -4 | 12 | -2 | 0 | . | .
NC(=S)N/N=C/c1cccc(/C=N/NC(N)=S)c1 | 2 | 9 | 0 | 0 | . | .
COc1cc(NC(=O)CSc2nnc(-c3ccccc3N)n2C)cc(OC)c1 | 1 | 11 | -1 | 0 | . | .
COc1ccc(S(=O)(=O)Nc2cccc(N(C)S(C)(=O)=O)c2)c(Cl)c1Cl | 9 | 5 | -2 | 0 | . | .
O=C(NNC(=S)NCC1CCCO1)c1ccccn1 (configuration not stated) | 23 | 118* | 1 | -2 | 116* | 100*
S=C(c1cn(CCOc2ccccc2)c2ccccc12)N1CCCC1 | -9 | -2 | 0 | 0 | . | .
Cc1cc(C)n(C(=O)/C=C/c2ccccc2)n1 | 1 | -1 | 1 | 0 | . | .
Clc1ccccc1CN1CCN(Cc2ccccn2)CC1 | -16 | 74* | -1 | 0 | -1 | 1
COc1cccc(CN2CCC(C(=O)N3CCN(c4ccccc4F)CC3)CC2)c1OC | 1 | 52* | -1 | 0 | 8 | 11
C=CCOc1ccc(/C=C2\SC(=N)N(c3nonc3N)C2=O)cc1OCC | 1 | -9 | -1 | 0 | . | .
O=C(CCCCn1c(=S)[nH]c2ccsc2c1=O)N1CCc2ccccc2C1 | 5 | 3 | 1 | 0 | . | .
O=C1c2ccccc2C(=O)N1c1ccc(OCC(O)COC2CCCCC2)cc1 (configuration not stated) | 5 | -2 | 0 | 0 | . | .
CCc1ccc(CN2CCN(S(=O)(=O)Cc3ccccc3)CC2)cc1 | 15 | 60* | -2 | 0 | 6 | 13
CC1CN(CC(=O)Nc2ccc(F)cc2)CC(C)O1 (configuration not stated) | 4 | 55* | 3 | 0 | 13 | 13
Cn1c(Nc2nc(NCCO)c3ncn(-c4ccsc4)c3n2)nc2ccccc21 | 14 | 4 | -3 | 0 | . | .
O=C1NC(=O)/C(=C\c2cccn2-c2ccc(C(=O)O)cc2)N1 | 13 | 66* | -1 | 0 | 9 | -5
Cc1cc(NC(=O)c2ccc(Cl)c(S(=O)(=O)N3CCCC3)c2)no1 | 4 | -8 | 0 | 0 | . | .
COc1ccc(-c2[nH]ncc2CN2CCN(CC=C(C)C)C(CCO)C2)cc1 (configuration not stated) | -4 | 20 | 0 | 0 | . | .
CC1CCCCC1NCc1ccc([N+](=O)[O-])cc1 (configuration not stated) | 7 | 75* | 0 | 0 | -9 | -4
COc1ccc2c(C)cc(N3CCCN(C)CC3)nc2c1 | 8 | 62* | 1 | 0 | -2 | -3
CS(=O)(=O)N1CCN(Cc2cccc([N+](=O)[O-])c2)CC1 | 4 | 72* | -1 | 0 | 7 | 17
O=C(CC1(O)C(=O)Nc2ccc([N+](=O)[O-])cc21)c1ccccc1 (configuration not stated) | 1 | 69* | 3 | 0 | -3 | -3
C=CCNC(=O)c1ccc(N(Cc2ccc(C)cc2)S(C)(=O)=O)cc1 | 5 | 7 | 1 | 0 | . | .
O=C1CCCN1CCCNc1nc(NCCCN2CCCC2=O)c2ncn(-c3ccccc3)c2n1 | -2 | -8 | -1 | 0 | . | .
